Results filed as inconclusive are left out. A call without a number means that no potency is given here. The source made the active and inactive calls. Calls follow the shape of the full dose curve.
What follows are compounds tested against 5-hydroxytryptamine receptor 2A (Homo sapiens) (UniProt P28223) (assay: 5-hydroxytryptamine receptor 2A (HTR2A) small molecule agonists, cell-based qHTS assay (AID 1963587; also: nearly all actives have a fitted effect of over 30% in size)). Details: HTR2A-CHO cells, calcium flux fluorescence, agonist mode; series mostly up to 76.8 µM; activation: at the top concentration.
Outline: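 CHO cells stably expressing human HTR2A, plated 18 h, loaded with calcium dye 1 h at 37 C. Agonist mode: compounds added and intracellular calcium fluorescence recorded kinetically for 2 min at 1 sec intervals.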
Potency is read from the fitted curve at half-maximal effect.

5-hydroxytryptamine receptor 2A (Homo sapiens), sequence (P28223 whole entry, looked up): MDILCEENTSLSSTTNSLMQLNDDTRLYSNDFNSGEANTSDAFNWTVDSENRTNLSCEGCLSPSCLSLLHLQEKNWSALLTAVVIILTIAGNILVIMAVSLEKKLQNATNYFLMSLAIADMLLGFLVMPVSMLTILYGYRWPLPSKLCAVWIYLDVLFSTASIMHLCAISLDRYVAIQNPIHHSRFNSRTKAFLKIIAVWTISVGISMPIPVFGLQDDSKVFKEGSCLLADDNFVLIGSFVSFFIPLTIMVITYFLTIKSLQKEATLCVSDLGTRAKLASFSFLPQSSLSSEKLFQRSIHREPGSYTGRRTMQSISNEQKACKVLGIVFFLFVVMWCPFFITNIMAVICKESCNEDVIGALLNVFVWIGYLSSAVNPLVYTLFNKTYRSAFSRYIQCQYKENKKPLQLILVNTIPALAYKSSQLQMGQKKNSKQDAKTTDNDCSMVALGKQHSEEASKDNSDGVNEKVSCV

Row | Structure (SMILES) | activation | Potency
1 | CC(C)[N+](C)(CCC(C(N)=O)(c1ccccc1)c1ccccc1)C(C)C | -0.633% [at 35.6 µM] (inactive) | 
2 | O=C(Cl)CCl | -0.17% (inactive) | 
3 | COC(=O)c1ccccc1N |  | inactive
4 | CN(C)NC(=O)CCC(=O)O |  | inactive
5 | CN(C)C(=O)C(c1ccccc1)c1ccccc1 |  | inactive
6 | ClCc1ccccn1 |  | inactive
7 | CCCOC(=O)c1ccccc1C(=O)OCCC |  | inactive
8 | Cc1ccc(N)c(N)c1 |  | inactive
9 | N#CC1(N=NC2(C#N)CCCCC2)CCCCC1 | 3.24% (inactive) | 
10 | C=C(C)C(=O)OCC(CC)CCCC (stereo unspecified) |  | inactive
11 | O=C(CCN1CC1)OCC(CO)(COC(=O)CCN1CC1)COC(=O)CCN1CC1 | 2.53% (inactive) | 
12 | CCCCOC(=O)c1ccccc1C(=O)OCCCC |  | inactive
13 | CC(O)CN(CC(C)O)CC(C)O (stereo unspecified) |  | inactive
14 | CN(N=O)C(N)=O | -1.43% (inactive) | 
15 | CCOC(=O)c1cncn1C(C)c1ccccc1 (stereo unspecified) | -4.37% [at 35.6 µM] (inactive) | 
16 | CCN(CC)c1ccccc1 |  | inactive
17 | CCOc1nc(F)cc2nc(S(=O)(=O)Nc3c(Cl)cccc3Cl)nn12 | -0.36% (inactive) | 
18 | O=[N+]([O-])c1ccccc1O |  | inactive
19 | Nc1ccc(N=Nc2ccc(-c3ccc(N=Nc4c(S(=O)(=O)O)cc5cc(S(=O)(=O)O)c(N=Nc6ccccc6)c(O)c5c4N)cc3)cc2)c(N)c1 |  | 31.6 µM (active)

Row | Structure (SMILES) | activation | Potency
20 | c1ccc(P(c2ccccc2)c2ccccc2)cc1 |  | inactive
21 | CCCCCBr | 5.88% (inactive) | 
22 | c1ccc2c(c1)sc1ccccc12 |  | inactive
23 | COc1ccc2c3c1O[C@H]1[C@H](O)CC[C@H]4[C@@H](C2)N(C)CC[C@@]341 | 10.9% (inactive) | 
24 | CN(C)CCc1c[nH]c2cccc(OP(=O)(O)O)c12 |  | 0.0855 µM (active)
25 | CC(Cl)C(=O)O (stereo unspecified) | -4.02% (inactive) | 
26 | Clc1ccc(Cl)cc1 |  | inactive
27 | FC(F)(F)c1ccc(Cl)cc1 |  | inactive
28 | CCCCCCCCCBr | -0.0592% (inactive) | 
29 | COC(=O)NS(=O)(=O)c1ccc(N)cc1 |  | inactive
30 | CC(O)CN1CCN(CC(=O)[O-])CCN(CC(=O)[O-])CCN(CC(=O)[O-])CC1.[Gd+3] (stereo unspecified) | 0.83% [at 35.6 µM] (inactive) | 
31 | Nc1cnn(-c2ccccc2)c(=O)c1Cl | -0.121% (inactive) | 
32 | Cl[C@H]1OCCO[C@@H]1Cl |  | inactive
33 | O=[N+]([O-])c1cc(Cl)ccc1Cl | -0.486% (inactive) | 
34 | c1nc[nH]n1 |  | inactive
35 | COC[C@H](C)N(C(=O)CCl)c1c(C)csc1C | 1.4% (inactive) | 
36 | CCC(=O)Nc1ccc(Cl)c(Cl)c1 |  | inactive
37 | C=C(C)C(=O)OCC1CO1 (stereo unspecified) |  | inactive
38 | O=C(NC(=O)c1c(F)cccc1F)Nc1cc(Cl)c(OC(F)(F)C(F)C(F)(F)F)cc1Cl (stereo unspecified) |  | inactive

Each compound was assayed against Muscarinic acetylcholine receptor M1 (Homo sapiens) (UniProt P11229) (assay: Cholinergic receptor muscarinic 1 (CHRM1) small molecule antagonists, cell-based qHTS assay (AID 1963588; also: nearly all actives have a fitted effect of over 40% in size)). Details: CHRM1-CHO antagonist mode, calcium flux fluorescence; series mostly up to 61.5 µM; activity, negative = inhibition: at the top concentration.
Outline: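 Compounds were tested at 15 concentrations in three independent runs. Dye-loaded CHRM1-CHO cells were exposed 5 min at room temperature before stimulation by acetylcholine added at 50nM. Intracellular calcium was read kinetically on FDSS for 3 min.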

Muscarinic acetylcholine receptor M1 (Homo sapiens), sequence (P11229 whole entry, looked up): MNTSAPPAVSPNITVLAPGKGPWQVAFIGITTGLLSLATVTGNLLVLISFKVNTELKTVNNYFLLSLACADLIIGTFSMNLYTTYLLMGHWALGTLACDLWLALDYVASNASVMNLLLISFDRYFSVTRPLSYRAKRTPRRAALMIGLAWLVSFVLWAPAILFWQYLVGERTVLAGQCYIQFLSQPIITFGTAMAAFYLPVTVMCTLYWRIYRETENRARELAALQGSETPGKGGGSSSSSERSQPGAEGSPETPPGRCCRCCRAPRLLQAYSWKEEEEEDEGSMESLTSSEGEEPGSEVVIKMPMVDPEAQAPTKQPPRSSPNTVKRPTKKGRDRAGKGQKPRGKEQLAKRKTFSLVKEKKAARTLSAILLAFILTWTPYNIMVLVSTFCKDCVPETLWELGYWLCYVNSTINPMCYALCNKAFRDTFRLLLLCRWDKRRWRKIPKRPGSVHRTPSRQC

Row | Structure (SMILES) | Potency | activity, negative = inhibition
39 | CC(C)[N+](C)(CCC(C(N)=O)(c1ccccc1)c1ccccc1)C(C)C | 0.0023 µM (active) | 
40 | O=C(Cl)CCl |  | 2.86% (inactive)
41 | COC(=O)c1ccccc1N | inactive | 
42 | CN(C)NC(=O)CCC(=O)O | inactive | 
43 | CN(C)C(=O)C(c1ccccc1)c1ccccc1 | inactive | 
44 | ClCc1ccccn1 | inactive | 
45 | CCCOC(=O)c1ccccc1C(=O)OCCC | inactive | 
46 | Cc1ccc(N)c(N)c1 | inactive | 
47 | N#CC1(N=NC2(C#N)CCCCC2)CCCCC1 |  | 35% (inactive)
48 | C=C(C)C(=O)OCC(CC)CCCC (stereo unspecified) | inactive | 
49 | O=C(CCN1CC1)OCC(CO)(COC(=O)CCN1CC1)COC(=O)CCN1CC1 |  | 5.68% (inactive)
50 | CCCCOC(=O)c1ccccc1C(=O)OCCCC | inactive | 
51 | CC(O)CN(CC(C)O)CC(C)O (stereo unspecified) | inactive | 
52 | CN(N=O)C(N)=O |  | -25.3% (inactive)
53 | CCOC(=O)c1cncn1C(C)c1ccccc1 (stereo unspecified) |  | 1.76% [at 28.3 µM] (inactive)
54 | CCN(CC)c1ccccc1 | inactive | 
55 | CCOc1nc(F)cc2nc(S(=O)(=O)Nc3c(Cl)cccc3Cl)nn12 |  | -19.7% (inactive)
56 | O=[N+]([O-])c1ccccc1O | inactive | 
57 | Nc1ccc(N=Nc2ccc(-c3ccc(N=Nc4c(S(=O)(=O)O)cc5cc(S(=O)(=O)O)c(N=Nc6ccccc6)c(O)c5c4N)cc3)cc2)c(N)c1 |  | 0.859% [at 28.3 µM] (inactive)

Row | Structure (SMILES) | Potency | activity, negative = inhibition
58 | c1ccc(P(c2ccccc2)c2ccccc2)cc1 | inactive | 
59 | CCCCCBr |  | 13.5% (inactive)
60 | c1ccc2c(c1)sc1ccccc12 | inactive | 
61 | COc1ccc2c3c1O[C@H]1[C@H](O)CC[C@H]4[C@@H](C2)N(C)CC[C@@]341 |  | -5.62% (inactive)
62 | CN(C)CCc1c[nH]c2cccc(OP(=O)(O)O)c12 |  | 8.55% (inactive)
63 | CC(Cl)C(=O)O (stereo unspecified) |  | -8.22% (inactive)
64 | Clc1ccc(Cl)cc1 | inactive | 
65 | FC(F)(F)c1ccc(Cl)cc1 | inactive | 
66 | CCCCCCCCCBr |  | -0.583% (inactive)
67 | COC(=O)NS(=O)(=O)c1ccc(N)cc1 | inactive | 
68 | CC(O)CN1CCN(CC(=O)[O-])CCN(CC(=O)[O-])CCN(CC(=O)[O-])CC1.[Gd+3] (stereo unspecified) |  | 1.75% [at 28.3 µM] (inactive)
69 | Nc1cnn(-c2ccccc2)c(=O)c1Cl |  | -1.77% (inactive)
70 | Cl[C@H]1OCCO[C@@H]1Cl | inactive | 
71 | O=[N+]([O-])c1cc(Cl)ccc1Cl |  | -2.97% (inactive)
72 | c1nc[nH]n1 | inactive | 
73 | COC[C@H](C)N(C(=O)CCl)c1c(C)csc1C |  | 11.5% (inactive)
74 | CCC(=O)Nc1ccc(Cl)c(Cl)c1 | inactive | 
75 | C=C(C)C(=O)OCC1CO1 (stereo unspecified) | inactive | 
76 | O=C(NC(=O)c1c(F)cccc1F)Nc1cc(Cl)c(OC(F)(F)C(F)C(F)(F)F)cc1Cl (stereo unspecified) | 9.42 µM (active) | 

Source: PubChem BioAssay (Tox21)
